The source of these data is PubChem BioAssay (EPA / NIEHS).

The term AC50 denotes the concentration at which the activity in the assay is half-maximal.

Records with an inconclusive call do not appear. Active and inactive are the calls of the source. Rule for the calls, unless noted: active = hit-call score of the fitted dose curve at least 0.9, where 1 is the maximum; inactive = score below 0.9.

Read-out in experiment [1]: Interleukin 6 (IL6), IL6 (gene 3569)
The experiment is described as follows: BSK_BT_xIL6: BioMAP Diversity Plus: BT Assay for Interleukin 6 (IL6) Biomarker Activity (AID 2284228). The following applies: primary human B cells with PBMC. An outline of the steps:
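Human B cell/PBMC co-culture; secreted IL-6 quantified by Luminex xMAP 24 h after chemical dosing, fitted relative to DMSO. Parallel PBMC viability by Alamar Blue after 1 h pretreatment, 20 ng/mL SEB and TSST-1, 90 h incubation.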

Read-out in experiment [2]: Interleukin 17A (IL17A), IL17A (gene 3605)
The experiment is described as follows: BSK_BT_xIL17A: BioMAP Diversity Plus: BT Assay for Interleukin 17A (IL17A) Biomarker Activity (AID 2284229). The following applies: primary human B cells with PBMC. An outline of the steps: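 Co-culture of human B cells and PBMC, dosed for 24 h in 96-well format. Secreted IL-17A measured with Luminex xMAP; gain-direction fitting against DMSO as baseline.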

Read-out in experiment [3]: Tumor necrosis factor (Homo sapiens) (UniProt P01375)
The experiment in a line: BSK_BT_xTNFa: BioMAP Diversity Plus: BT Assay for Tumor necrosis factor alpha (TNF-alpha) Biomarker Activity (AID 2284230). Particulars: primary human B cells with PBMC. An outline of the steps:
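B cells with PBMC in co-culture, dosed and sampled at 24 h; secreted TNF-alpha measured by Luminex xMAP bead assay. Activity fitted in the gain direction against DMSO as negative control and baseline.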

Read-out in experiment [4]: Vascular cell adhesion molecule 1 (VCAM1), VCAM1 (gene 7412)
The experiment is described as follows: BSK_MyoF_VCAM1: BioMAP Diversity Plus: MyoF Assay for Vascular cell adhesion molecule 1 (VCAM1) Biomarker Activity (AID 2284231). The following applies: primary human lung fibroblasts. An outline of the steps: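 Primary human lung fibroblasts (BioMAP MyoF system) dosed with chemical, VCAM-1 measured by ELISA 24 hours later. Fitted in the positive direction against DMSO; parallel SRB staining assessed cytotoxicity.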

Read-out in experiment [5]: Collagen I, COL1A1 (gene 1277)
The experiment in a line: BSK_MyoF_CollagenI: BioMAP Diversity Plus: MyoF Assay for Collagen I Biomarker Activity (AID 2284238). Particulars: primary human lung fibroblasts. The essentials:
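Primary human lung fibroblasts (MyoF system) treated 24 h; Collagen I quantified by ELISA and fitted in positive direction against DMSO. Parallel SRB total-protein staining assessed overt cytotoxicity.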

Read-out in experiment [6]: Collagen III, COL3A1 (gene 1281)
The experiment in a line: BSK_MyoF_CollagenIII: BioMAP Diversity Plus: MyoF Assay for Collagen III Biomarker Activity (AID 2284239). Particulars: primary human lung fibroblasts. The essentials:
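Primary human lung fibroblasts (BioMAP MyoF system) exposed 24 h. Collagen III measured by ELISA; positive-direction fit relative to DMSO.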

Read-out in experiment [7]: Interleukin 17F (IL17F), IL17F (gene 112744)
The experiment is described as follows: BSK_BT_xIL17F: BioMAP Diversity Plus: BT Assay for Interleukin 17F (IL17F) Biomarker Activity (AID 2284243). Particulars: primary human B cells with PBMC. An outline of the steps:
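Human PBMC co-cultured with B cells, compound exposure 24 h; secreted IL-17F quantified by Luminex xMAP, referenced to DMSO control. PBMC viability measured in parallel by Alamar Blue reduction.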

Read-out in experiment [8]: Actin alpha 1 (ACTA1), ACTA1 (gene 58)
The experiment in a line: BSK_MyoF_ACTA1: BioMAP Diversity Plus: MyoF Assay for Actin alpha 1 (ACTA1) Biomarker Activity (AID 2284244). Particulars: primary human lung fibroblasts. An outline of the steps:
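Measured by ELISA: alpha-smooth muscle actin in human primary lung fibroblasts 24 h after dosing, with DMSO as baseline and upward signal change as the fitted direction.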

Read-out in experiment [9]: Interleukin 2 (IL2), IL2 (gene 3558)
The experiment in a line: BSK_BT_xIL2: BioMAP Diversity Plus: BT Assay for Interleukin 2 (IL2) Biomarker Activity (AID 2284245). The following applies: primary human B cells with PBMC. The essentials:
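Secreted interleukin-2 from human B cell/PBMC co-cultures, measured 24 h post-dosing by Luminex multiplex immunoassay. Upward-direction curve fitting against DMSO baseline.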

Read-out in experiment [10]: Basic fibroblast growth factor (bFGF), FGF2 (gene 2247)
The experiment in a line: BSK_MyoF_bFGF: BioMAP Diversity Plus: MyoF Assay for Basic fibroblast growth factor (bFGF) Biomarker Activity (AID 2284246). Particulars: primary human lung fibroblasts. An outline of the steps:
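In this multiplexed cell system, lung fibroblasts (human primary) receive test chemical for 24 h before ELISA detection of bFGF; DMSO defines baseline and the analysis direction is positive.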

Read-out in experiment [11]: Collagen IV, COL4A1 (gene 1282)
The experiment in a line: BSK_MyoF_CollagenIV: BioMAP Diversity Plus: MyoF Assay for Collagen IV Biomarker Activity (AID 2284247). The following applies: primary human lung fibroblasts. The essentials: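 Activity is scored as a signal increase over DMSO in an ELISA for Collagen IV, measured on human lung fibroblasts at 24 h after chemical treatment. Cytotoxicity is checked in parallel cultures by sulforhodamine B total-protein staining.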

Experiment [12] is described as follows: UKN2_HCS_IMR90_cell_viability: Viability Assessment in the University of Konstanz (UKN) Leist Lab Neural Crest Cell Migration Assay in human induced IMR90 Pluripotent Stem Cells (UKN2) (AID 2284233).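 Note: viability of neural crest cells differentiated from IMR90 iPSC measured by calcein-AM fluorescence imaging; cells exposed to compound for 24 h after a 24 h migration phase.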 The essentials:
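Human IMR90-derived neural crest cells were allowed to migrate for 24 h into a cell-free zone, then exposed to test chemicals for 24 h. Calcein-AM and Hoechst staining with high-content imaging gave viability, analysed against DMSO baseline.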

The nature of experiment [13]: CCTE_Mundy_HCI_Cortical_NOG_NeuronCount: CCTE's Neurite Outgrowth Assay in rat cortical cells for Neuron Count, Mundy Lab (AID 2284236; active = hit-call score of the fitted dose curve at least 0.9, where 1 is the maximum;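 note: neurons counted by imaging betaIII-tubulin and Hoechst stained cortical cells; cells exposed to compound for about 48 hours before fixation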). An outline of the steps:
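Read-out: neuron number by high-content imaging of betaIII-tubulin (Alexa Fluor-488) and Hoechst-labelled rat primary cortical cells.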

The nature of experiment [14]: CCTE_Mundy_HCI_Cortical_NOG_BPCount: CCTE's Neurite Outgrowth Assay in rat cortical cells for Branch Point Count, Mundy Lab (AID 2284237).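 Note: branch points counted about two days after chemical exposure.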 An outline of the steps: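 Measured 50.33 h after dosing, this morphology endpoint uses rat primary cortical cultures labelled for betaIII-tubulin. Branch points are quantified by high-content imaging, with DMSO as negative control and baseline.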

Experiment [15] can be described thus: CCTE_Mundy_HCI_hNP1_Casp3_7: CCTE's Caspase-Glo 3/7 Assay in human neuroprogenitor cells for Apoptosis, Mundy Lab (AID 2284240). The essentials: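 Apoptosis is scored by activated caspase-3/7 luminescence in WA09-derived neural progenitor cells, measured 26.5 h after chemical dosing. Values represent gain of signal relative to DMSO vehicle.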
A short description of experiment [16]: CCTE_Mundy_HCI_hNP1_CellTiter: CCTE's Cell Titer-Glo 2 Assay in human neuroprogenitor cells for Viability, Mundy Lab (AID 2284241; active = hit-call score of the fitted dose curve at least 0.9, where 1 is the maximum;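 for AC50: a hit is a drop in ATP luminescence versus DMSO meaning reduced viability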). An outline of the steps:
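Human neural progenitor cells (hNP1, WA09-derived) were plated on poly-L-ornithine/laminin and grown 40 to 44 hours at 37 °C, 5% CO2 before chemical addition. Twenty-four hours later, ATP was measured by CellTiter-Glo luminescence; loss of signal versus DMSO indicates reduced viability.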

The nature of experiment [17]: CCTE_Mundy_HCI_Cortical_Synap_Neur_Matur_NeuronCount: CCTE's Synaptogenesis and Neurite Maturation Assay in rat cortical cells for Neuron Count, Mundy Lab (AID 2284242; active = hit-call score of the fitted dose curve at least 0.9, where 1 is the maximum;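 note: neuron number from Hoechst nuclei and MAP2 staining by high-content imaging; hits reduce neuron count versus DMSO baseline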). The essentials: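 Imaging-based neuron count in rat cortical cultures after chemical exposure from DIV 7 to DIV 12, with AraC added at DIV 5. Activity is fitted relative to DMSO.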

Chain of Tumor necrosis factor (Homo sapiens) (P01375 whole entry, looked up): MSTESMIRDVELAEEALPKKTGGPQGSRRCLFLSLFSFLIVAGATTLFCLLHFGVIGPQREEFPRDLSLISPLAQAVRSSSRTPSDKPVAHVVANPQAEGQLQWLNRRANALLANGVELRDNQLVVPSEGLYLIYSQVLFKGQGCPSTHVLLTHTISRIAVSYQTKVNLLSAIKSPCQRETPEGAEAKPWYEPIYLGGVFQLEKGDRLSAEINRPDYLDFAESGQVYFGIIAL

Consider `CCOP(=S)(OCC)OP(=S)(OCC)OCC`, for which the result in experiment [1], in experiment [2], in experiment [3], in [4], in experiment [5] and in experiment [6] was inactive. Besides, the result in experiment [7], in experiment [8], in [9], in experiment [10] and in experiment [11] was inactive.
Take `OC(Cc1ccccc1Cl)(Cn1[nH]cnc1=S)C1(Cl)CC1` (stereo not given): the result in [1], in experiment [2], in [3], in experiment [13], in experiment [16] and in [7] was inactive. Further, the result in experiment [9], in experiment [10] and in experiment [11] was inactive. The AC50 in experiment [12] is 63.1 µM (active); in experiment [14] it was 50 µM (active); in experiment [5], 31.4 µM (active); in [6], 30.5 µM (active); in experiment [15] it was 91 µM (active); in experiment [17], 83.8 µM (active). Further, the AC50 in experiment [8] was 25.3 µM (active).
As to `O=C(CCl)NCO`, the outcome in experiment [1], in experiment [2], in experiment [3], in [5], in [6] and in experiment [7] was inactive. Also, the outcome in [8], in [9], in [10] and in experiment [11] was inactive.
`Cc1ccccc1OP(=O)(Oc1ccccc1C)Oc1ccccc1C`: the concentration at half-maximal activity (AC50) in experiment [1] was 20 µM (active); in experiment [2], 24.7 µM (active); in experiment [3], 31 µM (active); in experiment [12] it was 8.46 µM (active); in experiment [13] it was 24.1 µM (active); in experiment [14] it was 18 µM (active). Moreover, the AC50 in [5] is 9.92 µM (active); in experiment [6], 10 µM (active); in experiment [15], 10.8 µM (active); in experiment [16], 18.3 µM (active); in experiment [17] it was 2.83 µM (active); in [7], 27.3 µM (active). The AC50 in experiment [8] was 9.16 µM (active); in [9], 20 µM (active); in experiment [10], 33.3 µM (active); in [11], 20 µM (active).
Turning to `CCN(CC)C(=O)C(Cl)=C(C)OP(=O)(OC)OC`, the result in [1], in experiment [2], in experiment [3], in [4], in experiment [5] and in experiment [7] was inactive. Further, the outcome in experiment [9], in [10] and in [11] was inactive. The half-maximal activity concentration (AC50) was 0.016 µM (active) in experiment [6] and 0.0702 µM (active) in experiment [8].
With `CCOP(=O)(OCC)OC(=CCl)c1ccc(Cl)cc1Cl`, the AC50 was 10.4 µM (active) in [1]; 35.8 µM (active) in experiment [5]; 30.7 µM (active) in experiment [6]; 30.5 µM (active) in experiment [8]; 20 µM (active) in experiment [9]. In addition, the result in [2], in experiment [3], in experiment [7], in [10] and in [11] was inactive.
With `O=S(=O)(C(Cl)(Cl)Cl)C(Cl)(Cl)Cl`, the half-maximal activity concentration (AC50) was 3.85 µM (active) in experiment [1]; 3.08 µM (active) in [2]; 4.36 µM (active) in [3]; 3.07 µM (active) in [5]; 4.1 µM (active) in [6]; 3.03 µM (active) in experiment [7]. Further, the AC50 is 2.64 µM (active) in experiment [8], 4.48 µM (active) in experiment [9], 3.71 µM (active) in experiment [10] and 2.53 µM (active) in experiment [11].
As to `OC(Cc1ccccc1Cl)(Cn1cncn1)C1(Cl)CC1` (stereo not given), the result in experiment [1], in experiment [2], in experiment [3], in [5], in experiment [6] and in [7] was inactive. For the same compound, the result in experiment [8], in experiment [9], in experiment [10] and in [11] was inactive.
As to `CCOP(=O)(OCC)SCCSCC`, the result in experiment [1], in experiment [2], in experiment [3], in experiment [5], in [6] and in experiment [7] was inactive. Moreover, the result in experiment [8], in experiment [9], in experiment [10] and in experiment [11] was inactive.
Turning to `CCOP(=S)(OCC)SCS(=O)(=O)C(C)(C)C`, the outcome in [1], in [2], in experiment [3], in experiment [5], in [6] and in [7] was inactive. The result in experiment [8], in experiment [9], in experiment [10] and in [11] was inactive.
Consider `O=S(=O)(c1ccc(Cl)cc1)c1cc(Cl)c(Cl)cc1Cl`, for which the outcome in [1], in experiment [2], in [3], in experiment [5], in [6] and in [8] was inactive. For the same compound, the outcome in experiment [10] and in experiment [11] was inactive. In addition, the figures for the AC50 in experiment [7] and in experiment [9] were 25.1 µM (active) and 20 µM (active), respectively.
Turning to `NC(=O)CCl`, the outcome in experiment [1], in experiment [2], in [3], in [4], in experiment [5] and in experiment [6] was inactive. The result in [7], in experiment [8], in [10] and in experiment [11] was inactive. Further, in [9], the concentration at half-maximal activity (AC50) was 20 µM (active).
On to `Cc1cc(Cl)ccc1OC(C)C(=O)O` (stereo not given), for which the result in [1], in [2], in experiment [3], in experiment [5], in [6] and in [7] was inactive. Moreover, the result in experiment [8], in experiment [9], in experiment [10] and in experiment [11] was inactive.
